Results reported in the supplement of paper PMC5499739.
The full ranking holds about 16,000 sequences; the median of “Z-score” is about -0.37, and the highest 2% start at about 3.2. This excerpt belongs to a sample that is enriched for the highest values.

test system: RBM10 RRM1-ZnF (GST-tagged construct); assay: RNAcompete 7-mer binding Z-score; higher = stronger binding preference
Experimental: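 RNAcompete: 20 pmol GST-tagged RBM10 RNA-binding constructs were incubated with a designed RNA pool of about 241,000 sequences up to 41 nt (1.5 nmol) on glutathione beads for 30 min at 4 °C and washed. Bound RNAs were identified by microarray hybridisation. Each RNA 7-mer is scored by a one-sided Z-score of its enrichment, computed over probes that contain the 7-mer within longer pool sequences.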

Sequence	RNAcompete 7-mer binding Z-score
GAGCUGA	0.417
GACUCUA	-0.642
GCAUUUG	-0.477
AUAGGGG	3.9
AGUAGGC	0.975
AGGGGUU	2.52
UGUCGUA	-0.311
UCGCAAU	-0.545
AAAGGUU	3.12
GACGAAC	-0.181
CAGGGAU	2.36
AGGAUGG	3.77
AAGGGUC	1.72
CAAGGGA	2.42
CGCGUGC	-0.223
AAGGGGA	4.47
AAGGGAG	3.99
UUCAAAU	-0.607
UAAGGCU	0.183
AAAAGGU	2.33
AAUGGGG	4.2
UUGAGGG	3.4
AAGGGGU	4.48

Sequence	RNAcompete 7-mer binding Z-score
UCACUUA	-0.724
GGGGAUU	2.75
GGGAUGA	4.17
AAGGGCA	2.78
AAACCAC	-0.519
CCUGAUC	-0.792
CAUCUCA	-0.798
GUUUGGG	3.59
UCCCUUU	-0.912
UUGGGAU	2
AGAAGGU	3.26
ACGGGAU	2.02
GACGGGU	2.36
CUGAAGG	1.22
CGGAUGG	2.38
GUGGCGG	3.26
UAGGGGA	3.71
AUGAGGU	1.9
CGGGAAG	2.18
GGGGCGG	2.7
GGGCGAC	1.81
GUGUAAA	0.618
UAGCGGA	1.13

Sequence	RNAcompete 7-mer binding Z-score
AAGGUAU	2.13
AGCGGGA	3.31
AAAGGUA	3.05
UGGAGGA	2.87
AACUUCC	-0.919
UUACGCA	-0.584
GCGCAAA	-0.181
CCGACGC	-0.477
AUACGAA	-0.194
CGGGUGU	2.14
CGGGUAU	1.59
GAGGGAA	3.42
AGGGUGA	4.19
UUGGGAA	2.12
GGCGCAU	0.183
AAUUCAG	-0.496
AAACUAG	-0.327
GGGUAAC	2.4
ACCAGGA	0.823
CACUCGC	-0.604
UUGCCGU	-0.659
ACGCUCU	-0.688
GCCGUUA	-0.607

Sequence	RNAcompete 7-mer binding Z-score
UAGAUGG	2.26
GGGAAGA	3.86
GAGGAGG	2.97
GGGUGUG	3.76
AGCUCUA	-0.629
CGAACGA	-0.123
GGCUUAA	-0.0122
ACGACAC	-0.496
GAUGGGG	4.43
UGGUGUG	2.77
CGGUCUU	-0.607
GCGUAGC	-0.0155
GUGUUAA	-0.0447
UGGGCUG	1.83
ACUCUCG	-0.785
CGGAGGU	2.41
CUUUAUG	-0.763
AUUCAAA	-0.662
ACGGGUC	1.19
AGAAGGA	3.99
GGUGAGA	2.57
UGGGUAA	2.97
UAUGGGC	1.47
